Assay outcomes as filed in PubChem.
Hits are enriched below; roughly 19% of the tested compounds scored in any of these assays.
SARS PLP yeast – qHTS of Yeast-based Assay for SARS-CoV PLP | S. cerevisiae expressing SARS-CoV PLpro, growth rescue | Potency, µM (series often up to 32.9 µM), for the others: at the top dose activity, positive = growth rescue, hits mostly activators | 330,000 tested, 0.19% active | AID 485353, 2010; calls by dose curve; further: potency means the concentration at half of the fitted maximal effect; 0% is about no effect; nearly all actives have a fitted effect of over 55% in size
Pf growth 96h – Primary qHTS for delayed death inhibitors of the malarial parasite plastid, 96 hour incubation | 320,000 tested, 6.9% active | AID 504834, 2011 | Potency, µM (series often up to 28.7 µM), for inactives: at the top dose activity change, negative = inhibition, most hits filed as inhibitors | P. falciparum luciferase reporter growth, 96 h; further: potency means the concentration at half of the fitted maximal effect; on the % scale 0 is the no-effect control and ±100 the full control effect
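P. falciparum expressing integrated firefly luciferase, in erythrocytes at 2% hematocrit, 0.05% parasitemia, incubated with compounds 96 h at 37 C, 5% CO2. Growth inhibition read as loss of luminescence; two-generation exposure targets delayed-death apicoplast inhibitors.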
Shiga inhibitor – A qHTS for Small Molecule Inhibitors of Shiga Toxin; Vero cells, Shiga toxin protein synthesis inhibition reporter; inhibition, % at 38.7 µM; 290,000 tested, 9.2% active; in the data active means inhibition mostly above about 28%, no sharp cut-off; inactive means mostly below about 43%; further: 0% is about no effect
AMA1 RON2 block – qHTS for Inhibitors of AMA1-RON; Towards Development of Antimalarial Drug Lead: Primary Screen; AlphaScreen AMA1-biotinylated RON2 peptide binding; AID 720542, 2013; Potency, µM (titrated, usually from 58.2 µM), for the others: top-dose activity change, negative = inhibition, usual class: inhibitors; Plasmodium falciparum AMA1 (3D7) - RON2 peptide interaction; 360,000 tested, 0.2% active;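 further: potency means the concentration at half of the fitted maximal effect; 0% = vehicle wells and -100% = peptide control; nearly all actives have a fitted effect of over 45% in size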
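AMA1 (3D7) with his tag at 25 nM final met compounds first, then biotinylated RON2 peptide at 25 nM; detection used donor plus acceptor beads, 10 µg/mL apiece, read by AlphaScreen after 30 min at room temperature.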
Pf growth 48h – Primary qHTS for delayed death inhibitors of the malarial parasite plastid, 48 hour incubation; 310,000 tested, 5.9% active; P. falciparum luciferase growth in erythrocytes, 48 h; Potency, µM (highest dose often 28.7 µM), for inactives: at the highest dose activity change, negative = inhibition, actives largely listed as inhibitors; AID 504832, 2011; further: potency means the concentration at half of the fitted maximal effect; on the % scale 0 is the no-effect control and ±100 the full control effect
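Cell-based growth assay: transgenic P. falciparum expressing firefly luciferase, cultured in red cells within RPMI 1640 containing 0.5% w/v Albumax, 24 mM bicarbonate and gentamycin. A drop in luciferase activity indicates inhibition.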
CHX counter – Cycloheximide Counterscreen for Small Molecule Inhibitors of Shiga Toxin. max response, %. AID 2314, 2010. 300,000 tested, 12% active. cell reporter, cycloheximide protein synthesis inhibition counterscreen; in the data active means max response mostly above about 13%, no sharp cut-off; inactive means mostly below about 14%; further: read at 38.3 µM for the half of the compounds with a filed dose; 0% is about no effect
An asterisk follows results filed as active; [ ] = remark or other dose. Unless noted, the call rests on the fitted dose curve; in most records, active means well fitted curve in the direction sought with a large enough effect; inconclusive means small, poorly fitted or top-dose-only effect, or another doubt; inactive means no such curve, though single readings can be large; an effect the other way counts as inactive or inconclusive.

What do the screens show for `O=c1sc2ccccc2n1CCOc1ccccc1`?
SARS PLP yeast: -7%; Pf growth 96h: 0%; Shiga inhibitor: 66*; AMA1 RON2 block: 5%; CHX counter: 39*

Results for Cc1csc(SCC(=O)Nc2ccc3c(c2)OCCO3)n1 ?
SARS PLP yeast: -2%; Pf growth 96h: 11%; Shiga inhibitor: 75*; AMA1 RON2 block: -2%; Pf growth 48h: 49%; CHX counter: 42*

What do the screens show for `Cc1ccc(S(=O)(=O)N(CCCO)CC(O)CON=C2c3ccccc3-c3ccccc32)cc1` (centres undefined)?
SARS PLP yeast: -31%; Pf growth 96h: 9.3µM*; Shiga inhibitor: -11; AMA1 RON2 block: 0%; Pf growth 48h: inconclusive; CHX counter: -1

What do the screens show for `O=C(Cc1cc2ccccc2o1)NCc1ccc(F)cc1`?
SARS PLP yeast: -3%; Pf growth 96h: 23%; Shiga inhibitor: 28; AMA1 RON2 block: 11%; Pf growth 48h: 19%; CHX counter: 17

What do the screens show for `Cc1ccc(S(=O)(=O)N2CCCCC2)cc1NC(=O)c1cccs1`?
SARS PLP yeast: -3%; Pf growth 96h: inconclusive; AMA1 RON2 block: 0%; Pf growth 48h: inconclusive

Results for Cn1cccc1-c1nc2ccc(NC(=O)c3ccc([N+](=O)[O-])cc3)cc2[nH]1 ?
SARS PLP yeast: 9%; Pf growth 96h: inconclusive; Shiga inhibitor: -17; AMA1 RON2 block: -1%; CHX counter: -2

How did Cc1cc(C)cc(NC(=S)N2CCCC2)c1 do in these assays?
SARS PLP yeast: 5%; Pf growth 96h: -17%; Shiga inhibitor: -4; AMA1 RON2 block: -4%; Pf growth 48h: -5%; CHX counter: -3

How did COC(=O)CSc1nc(C)c(C(C)=O)cc1C#N do in these assays?
SARS PLP yeast: 5%; Pf growth 96h: 57%; Shiga inhibitor: 46; AMA1 RON2 block: 2%; Pf growth 48h: 56%; CHX counter: 24*

How did C=C(C)CC(NCCc1ccccc1)c1ccco1 (centres undefined) do in these assays?
SARS PLP yeast: 0%; Pf growth 96h: 1%[5.75 µM]; Shiga inhibitor: -9; AMA1 RON2 block: -1%; Pf growth 48h: 87%; CHX counter: 1

Results for Cc1ccc(NS(=O)(=O)c2ccc3c(c2)NC(=O)CO3)cc1C ?
SARS PLP yeast: 3%; Pf growth 96h: 9.3µM*; Shiga inhibitor: -3; AMA1 RON2 block: -5%; Pf growth 48h: 18%; CHX counter: -14

How did O=C(/C=C/c1cccs1)Nc1sc2c(c1C(=O)O)CCCC2 do in these assays?
SARS PLP yeast: -11%; Pf growth 96h: 29%; Shiga inhibitor: 30; AMA1 RON2 block: -2%; Pf growth 48h: 20%; CHX counter: 25

How did COC(=O)c1[nH]c2ccc(C)cc2c1NC(=O)CCN1CCN(Cc2ccc3c(c2)OCO3)CC1 do in these assays?
SARS PLP yeast: 7%; Pf growth 96h: 8.3µM*; Shiga inhibitor: -10; AMA1 RON2 block: -15%; Pf growth 48h: inconclusive; CHX counter: -4

What do the screens show for `CCc1ccc(OCC(=O)O/N=C(\N)c2ccccn2)cc1`?
SARS PLP yeast: -4%; Pf growth 96h: 176%; Shiga inhibitor: 85*; AMA1 RON2 block: 38%; Pf growth 48h: 161%; CHX counter: 54*

What do the screens show for `COc1ccc(NC(=O)CN2C(=O)COc3ccc(S(=O)(=O)N4CCCCCC4)cc32)cc1`?
SARS PLP yeast: 3%; Pf growth 96h: 10µM*; Shiga inhibitor: 26; AMA1 RON2 block: 1%; Pf growth 48h: 5%; CHX counter: -2

What do the screens show for `CCC(C)NC(=O)c1ccc(N2CC3CC(C2)c2cccc(=O)n2C3)c(NC(=O)c2ccc(Br)o2)c1` (centres undefined)?
SARS PLP yeast: -4%; Pf growth 96h: 9.3µM*; Shiga inhibitor: -4; AMA1 RON2 block: 0%; Pf growth 48h: inconclusive; CHX counter: -8

Results for N#CC1(NC(=O)CSc2nc3ccc([N+](=O)[O-])cc3s2)CCCCC1 ?
SARS PLP yeast: 2%; Pf growth 96h: inconclusive; AMA1 RON2 block: -22%; Pf growth 48h: 5.2µM*
